# Data as given in the supplement of paper PMC9262897, “Low-cost anti-mycobacterial drug discovery using engineered E. coli” (Nature Communications, 2022).
# Where a name gives a salt, the structure may show the parent alone. ± gives the standard deviation of the averaged measurements.
# System: E. coli TESEC Mtb Alr
# Experiment: growth (OD600 after 10 h); higher = more growth (less inhibition)
# Settings: compound 0.1 mM
# Protocol: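 TESEC Mtb Alr E. coli, or the Alr+ wild-type control, in 384-well plates with Prestwick library compounds at 0.1 mM and 1% DMSO, across arabinose induction levels of 1E3 to 1E7 nM. Growth is read as OD600 after 10 h at 37 °C in triplicate biological replicates.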
# [1] = arabinose 1000 nM, raw OD600 reference: median of DMSO wells 0.294, cell-free background 0.041
# [2] = arabinose 10000 nM, raw OD600 reference: median of DMSO wells 0.264, cell-free background 0.041
# [3] = arabinose 100000 nM, raw OD600 reference: median of DMSO wells 0.201, cell-free background 0.041
# [4] = arabinose 1000000 nM, raw OD600 reference: median of DMSO wells 0.193, cell-free background 0.041
# [5] = arabinose 10000000 nM, raw OD600 reference: median of DMSO wells 0.146, cell-free background 0.041
Structure (SMILES),growth [1],growth [2],growth [3],growth [4],growth [5]
Fc1ccc([C@@H]2CCNC[C@H]2COc2ccc3c(c2)OCO3)cc1 [Paroxetine Hydrochloride],0.172 ± 0.01,0.2021 ± 0.0013,0.129 ± 0.0033,0.05573 ± 0.00035,0.0552 ± 0.0014
CN(C)CCC=C1c2ccccc2C=Cc2ccccc21 [Cyclobenzaprine hydrochloride],0.204 ± 0.016,0.247 ± 0.011,0.172 ± 0.011,0.0898 ± 0.0029,0.125 ± 0.0031
CC(=O)[C@H]1CC[C@H]2[C@@H]3C[C@H](C)C4=CC(=O)CC[C@]4(C)[C@H]3[C@@H](O)C[C@]12C [Medrysone],0.162 ± 0.0096,0.2463 ± 0.002,0.1231 ± 0.00055,0.112 ± 0.003,0.138 ± 0.0029
CC[N+](CC)(CC)CCOc1cccc(OCC[N+](CC)(CC)CC)c1OCC[N+](CC)(CC)CC [Gallamine triethiodide],0.308 ± 0.014,0.2806 ± 0.0014,0.233 ± 0.017,0.191 ± 0.0068,0.1674 ± 0.00091
CCCCNc1c(C(=O)OCC)c(C)nc2c1cnn2CC [Tracazolate hydrochloride],0.203 ± 0.049,0.13 ± 0.037,0.197 ± 0.051,0.077 ± 0.031,0.168 ± 0.031
"C[C@](N)(Cc1ccc(O)c(O)c1)C(=O)O [Methyldopa (L,-)]",0.298 ± 0.0073,0.27 ± 0.0043,0.24 ± 0.021,0.188 ± 0.017,0.146 ± 0.0063
CC[C@@H](CO)NCCN[C@@H](CC)CO [Ethambutol dihydrochloride],0.291 ± 0.023,0.255 ± 0.0099,0.216 ± 0.021,0.18 ± 0.0035,0.147 ± 0.0024
Cc1ncc([N+](=O)[O-])n1CC(O)CCl (stereo not given) [Ornidazole],0.282 ± 0.012,0.268 ± 0.007,0.225 ± 0.019,0.177 ± 0.0086,0.1385 ± 0.00036
